PubChem BioAssay (NCI)
This is part of a sample that, as a whole, favours compounds with a hit. Of some 79,000 tested, about 15% had one in any assay. Cut-off read from the data, not from the text of the source: active = growth inhibition above about 70%; inactive = the rest.

Assays:
[1] = NCI Yeast Anticancer Drug Screen. Data for the rad50 strain (AID 155);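 note: 0% = growth of vehicle-only cultures of the same strain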; details: S. cerevisiae rad50 strain growth inhibition; at 50.0 µM; stronger effect = higher value
How it was run: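 Yeast carrying a defined DNA repair defect were exposed to test compounds, and growth was compared with vehicle-treated controls to give percent inhibition.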

[2] = NCI Yeast Anticancer Drug Screen. Data for the mec2-1 strain (AID 157); details: S. cerevisiae mec2-1 strain, at 50.0 µM, stronger effect = higher value
How it was run: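 Each compound was tested on mec2-1 yeast, a strain altered in DNA damage repair or cell cycle control. Growth inhibition is reported relative to vehicle.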

[3] = NCI Yeast Anticancer Drug Screen. Data for the sgs1 mgt1 strain (AID 161);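 note: 0% = growth of cultures given vehicle only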; details: S. cerevisiae sgs1 mgt1 strain, at 50.0 µM, stronger effect = higher value
How it was run: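 Test agents were incubated with a DNA-repair-mutant yeast strain. Growth was then read and compared against vehicle-treated controls.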

[4] = NCI Yeast Anticancer Drug Screen. Data for the cln2 rad14 strain (AID 165);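 note: 0% = growth equal to vehicle treated cultures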; details: S. cerevisiae cln2 rad14 strain, at 50.0 µM, stronger effect = higher value
How it was run: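 Test compounds were added to cln2 rad14 yeast cultures; inhibition of growth was then determined by comparison with vehicle treatment.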

[5] = NCI Yeast Anticancer Drug Screen. Data for the bub3 strain (AID 167); details: S. cerevisiae bub3 mutant strain, at 50.0 µM, stronger effect = higher value
How it was run: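 Compounds were applied to a genetically altered yeast strain carrying a cell-cycle control defect. Growth inhibition was scored against vehicle-treated controls.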

[6] = NCI Yeast Anticancer Drug Screen. Data for the mlh1 rad18 strain (AID 175); details: S. cerevisiae mlh1 rad18 strain growth inhibition; at 50.0 µM; stronger effect = higher value
How it was run: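 Inhibition values reflect reduced growth of mutant yeast versus vehicle-treated controls following compound exposure; the mutations affect DNA damage repair.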

Measured: growth inhibition

COC1=CC(=O)N(C(=O)C2CSC(C(CO)NC(=O)c3csc(/C=N/O)n3)=N2)C1 (stereo not given)
inactive: [1] 1.85% | [2] -11.3% | [3] 8.9% | [4] -4.15% | [5] -6.25% | [6] 19.9%

CCO/N=C(/CNC(=O)Oc1ccccc1)c1ccccc1
inactive: [1] 3.15% | [2] 0.75% | [3] -4.05% | [4] 28% | [5] 37.4% | [6] 9.45%

NNC(=O)c1ccc(Cl)c(Cl)c1
inactive: [1] -1.1% | [2] -13.3% | [3] -0.9% | [4] 2.85% | [5] -16.3% | [6] -23.8%

CCOC(=O)NC(=Cc1ccccn1)c1ccc(Cl)cc1 (mixture of isomers)
inactive: [1] 7.7% | [2] -3.1% | [3] -8.35% | [4] -0.7% | [5] 4.25% | [6] 28.6%

CCCP1(=O)C=C(C)C(=C(Cl)Cl)C(C)=C1 (stereo not given)
inactive: [1] 6.9% | [2] -19.2% | [3] -7.55% | [4] 13.6% | [5] -10.4% | [6] 6.4%

O=C(O)C1CCC(C(=O)O)CC1.[NH-]C1CCCCC1[NH-].[Pt+2] (stereo not given)
inactive: [1] 45.6% | [2] -29.9% | [3] -1.15% | [4] 6.9% | [5] -19.9% | [6] -70.4%

O=C1C=C(c2ccccc2)CC1
inactive: [1] -17.8% | [2] 2.55% | [3] -6.05% | [4] 8.4% | [5] 13.1% | [6] 0.95%

C=CCCCCCCCCC(=O)NCC1CC1
inactive: [1] -10.8% | [2] -7.1% | [3] 2.5% | [4] -44.8% | [5] -27.9% | [6] -4.75%

N#C/C(=C\NC(=S)Nc1ccccc1Cl)C(=O)c1ccc2ccccc2c1
inactive: [1] -24.4% | [2] -18% | [3] 0.7% | [4] 13.3% | [5] -35.6% | [6] -28.8%

C/C(CC1CCCCC1)=N\NC(N)=O
inactive: [1] 0.25% | [2] 1.35% | [3] -5.8% | [4] 13.2% | [5] -10.9% | [6] -27.1%

COc1ccc(CC(N)C(=O)OCCCl)cc1 (stereo not given)
inactive: [1] 6.65% | [2] -0.4% | [3] 13.8% | [4] 10% | [5] 0.3% | [6] 12%

COC(=O)Cc1ccc2c(c1)Sc1ccc(CC(=O)OC)cc1N2C
inactive: [1] -4.75% | [2] -43.8% | [3] -10.1% | [4] -18.2% | [5] 34.7% | [6] -36.3%

CCOC(=O)c1c(O)c(Cc2ccccc2)c(=O)n2c1[nH]c1cc(C)c(C)cc12
inactive: [1] 26.6% | [2] 26.2% | [3] 12.2% | [4] 15.5% | [5] -0.95% | [6] -1%

CCCCCCCCCC1(C(=O)OCC)OC1(C)C (stereo not given)
inactive: [1] 8.55% | [2] -15.8% | [3] 5.75% | [4] 10.5% | [5] 15.2% | [6] -11.8%

COC1CCC2C(C1)C(C1CCCCC1)C1CCCCC1C2C1CCCCC1 (stereo not given)
inactive: [1] -1.1% | [2] 8.05% | [3] -14.6% | [4] -7.25% | [5] -0.9% | [6] -7.65%

CN(C)CCNC(=O)c1cnn(C)c1[N+](=O)[O-]
inactive: [1] 26.4% | [2] 8.75% | [3] 17.3% | [4] 13.2% | [5] 0% | [6] -59.1%

CCOC(=O)Nc1c2ccccc2c(NC(=O)OCC)c2cc(Cl)ccc12
inactive: [1] 4.2% | [2] -1.75% | [3] 3.75% | [4] 3.25% | [5] 2.85% | [6] 19.8%

CCN(CC)CCNc1nnc(NCCN(CC)CC)c2cc3ccccc3cc12
inactive: [1] 3.75% | [2] 21% | [3] -10.1% | [4] -4.45% | [5] -0.25% | [6] 6.8%

Cc1ccc(F)c([N+](=O)[O-])c1
inactive: [1] -3.55% | [2] 7.1% | [3] -10.5% | [4] 0% | [5] -9.65% | [6] -6.5%

COC(=O)CC[C@@H](NC(=O)C(C)NC(=O)COC1C(O)C(COC(=O)CCCCCCCCCCNC(=O)c2ccc([N+](=O)[O-])c3[nH]c4cc(Br)ccc4c(=O)c23)OC(OCc2ccccc2)C1NC(C)=O)C(N)=O (stereo not given in full)
inactive: [1] -14.5% | [2] -10.7% | [3] -17.6% | [4] 1.5% | [5] -5.75% | [6] -16.6%
